Assay [1] addresses Estrogen receptor (Homo sapiens) (UniProt P03372). Nature of the assay: CCTE_Deisenroth_AIME_384WELL_LUC_Active: CCTE's 384-well Estrogen Receptor Transactivation Assay with AIME metabolic competence (ERTA luciferase; metabolism positive), Deisenroth Lab (AID 2284030). In a few lines:
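Estrogenic luciferase signal in VM7Luc4E2 cells is measured at 24 hour, after chemicals have been preconditioned 2 hours with PB/BNF-induced rat hepatic S9 in alginate. Gain of signal is fitted relative to 17beta-estradiol, across 0.002 - 200 uM.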

Assay [2] can be described thus: CCTE_Deisenroth_AIME_384WELL_CTox_Active: Cytotoxicity Assessment (CTOX) in CCTE's 384-well Estrogen Receptor Transactivation Assay with AIME metabolic competence (metabolism positive), Deisenroth Lab (AID 2284037).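 Also: chemicals first conditioned 2 h by alginate-bound induced rat liver S9 before cells; activity means signal loss indicating cell death.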 Put shortly:
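Chemicals pre-incubated 2 hours with alginate-immobilised phenobarbital/beta-naphthoflavone-induced male Sprague Dawley rat liver S9, then conditioned medium applied 24 hour to VM7Luc4E2 cells. Viability by fluorogenic protease substrate; 10-point series 0.002 - 200 uM.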

Assay [3] addresses Estrogen receptor (Homo sapiens) (UniProt P03372). Nature of the assay: CCTE_Deisenroth_AIME_384WELL_LUC_Inactive: CCTE's 384-well Estrogen Receptor Transactivation Assay without AIME metabolic competence (ERTA luciferase; metabolism negative), Deisenroth Lab (AID 2284038).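 Also: hits raise estrogen receptor luciferase signal so potencies reflect agonists.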 Put shortly:
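Metabolism-negative mode: chemicals (10-point, 0.002–200 uM) held 2 h with alginate-water microspheres, then conditioned medium applied to VM7Luc4E2 cells for 24 h. Luciferase induction referenced to 17beta-estradiol.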

Assay [4] can be described thus: CCTE_Deisenroth_AIME_384WELL_CTox_Inactive: Cytotoxicity Assessment (CTOX) in CCTE's 384-well Estrogen Receptor Transactivation Assay without AIME metabolic competence (metabolism negative), Deisenroth Lab (AID 2284039).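 Also: cell viability via live-cell protease substrate cleaved to fluorescent probe; cells exposed 24 h to medium preincubated 2 h with alginate-water beads without S9; loss of fluorescence signal means loss of viability.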 Put shortly:
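VM7Luc4E2 human breast cells received conditioned medium from a 2 h incubation of chemical with alginate-water microspheres (no S9), then were exposed 24 h. Viability was read as protease-substrate cleavage to a fluorescent probe; loss of signal was fitted bidirectionally over 0.002–200 uM.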

For assay [5], the target named is Estrogen receptor (Homo sapiens) (UniProt P03372). In words: CCTE_Deisenroth_AIME_384WELL_LUC_Shift: CCTE's 384-well Estrogen Receptor Transactivation Assay with AIME metabolic competence data shift (ERTA luciferase; difference in metabolism positive and negative), Deisenroth Lab (AID 2284041; active = hit-call score of the fitted dose curve at least 0.9, where 1 is the maximum; inactive = score below 0.9;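 also: shift is response with S9 minus without S9 so positive means metabolism raised ER signal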). In a few lines: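 Chemicals (0.002–200 uM, 10 points) pre-incubated 2 h with alginate-encapsulated induced male Sprague Dawley rat liver S9 or S9-free, then medium applied 24 h to VM7Luc4E2 cells; luciferase. Endpoint is per-concentration difference, S9-positive minus negative.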
Chain of Estrogen receptor (Homo sapiens) (P03372 whole entry, looked up): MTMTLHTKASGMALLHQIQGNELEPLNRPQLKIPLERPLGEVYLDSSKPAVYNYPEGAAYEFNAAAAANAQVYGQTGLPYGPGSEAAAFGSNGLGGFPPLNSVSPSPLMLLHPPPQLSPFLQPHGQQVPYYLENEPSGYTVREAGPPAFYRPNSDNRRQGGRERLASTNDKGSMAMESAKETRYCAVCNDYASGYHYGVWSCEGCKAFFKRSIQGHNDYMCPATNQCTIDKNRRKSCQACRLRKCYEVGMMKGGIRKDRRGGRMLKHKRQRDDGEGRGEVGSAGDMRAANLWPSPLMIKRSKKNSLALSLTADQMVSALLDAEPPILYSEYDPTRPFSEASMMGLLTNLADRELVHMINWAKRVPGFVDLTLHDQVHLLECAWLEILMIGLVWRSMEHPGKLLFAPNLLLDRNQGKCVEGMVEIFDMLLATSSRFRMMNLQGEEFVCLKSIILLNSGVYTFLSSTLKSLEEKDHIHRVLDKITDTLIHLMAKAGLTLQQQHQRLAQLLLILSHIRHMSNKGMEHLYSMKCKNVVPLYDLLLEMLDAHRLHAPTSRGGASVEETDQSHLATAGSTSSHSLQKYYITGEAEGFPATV

Assay [6] can be described thus: CCTE_Shafer_MEA_dev_firing_rate_mean: CCTE's Neural Network Formation Assay for Mean Firing Rate, Shafer Lab (AID 2284031; active = hit-call score of the fitted dose curve at least 0.9, where 1 is the maximum; inactive = score below 0.9). Put shortly: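 Primary rat cortical neurons on 48-well MEA plates, exposed from plating day 0 with dosing renewed on DIV 5 and 9. Mean well firing rate over active electrodes, recorded days 5, 7, 9, 12, summarised as trapezoidal AUC.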
A short description of assay [7]: CCTE_Shafer_MEA_dev_per_burst_spike_percent: CCTE's Neural Network Formation Assay for Percent of Spikes in a Burst, Shafer Lab (AID 2284032; active = hit-call score of the fitted dose curve at least 0.9, where 1 is the maximum; inactive = score below 0.9;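 as to AC50: fitted as a decrease in burst spike percentage below DMSO baseline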). In a few lines:
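Rat primary cortical neurons on 16-electrode MEA wells, dosed from plating day 0 for 12 days with renewal on DIV 5 and 9; spikes-in-bursts percentage averaged over bursting electrodes, collapsed as AUC across days 5, 7, 9, 12; loss direction versus DMSO.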

The nature of assay [8]: CCTE_Shafer_MEA_dev_active_electrodes_number: CCTE's Neural Network Formation Assay for Number of Active Electrodes, Shafer Lab (AID 2284040).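 As to AC50: potency for loss of active electrodes versus DMSO so lower counts are hits.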 Put shortly: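 Primary rat cortical neurons on 16-electrode MEA wells, exposed from day 0 through day 12 with compound renewed at DIV 5 and 9 feeds. Active electrodes (mean firing ≥5 spikes/min) counted at DIV 5, 7, 9, 12; trapezoidal AUC across days, loss-of-signal versus DMSO.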

Assay [9] is described as follows: CCTE_Shafer_MEA_dev_bursting_electrodes_number: CCTE's Neural Network Formation Assay for Number of Bursting Electrodes, Shafer Lab (AID 2284043).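 As to AC50: potency is for loss of bursting electrodes relative to DMSO.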 Put shortly: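 Primary rat cortical neurons plated on 16-electrode MEA wells, exposed from day 0 with compound renewed at DIV 5 and 9. Electrodes bursting ≥1 burst per 2 min counted on days 5, 7, 9 and 12; trapezoidal AUC across days, fitted for loss versus DMSO.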

SMILES strings stand for the structures. Where “and” joins values, the source holds several entries; their conditions need not be identical. Identical values can stand only once. Results filed as inconclusive are left out. More than one record can exist for a structure, and the calls need not agree. Calls of active or inactive are those of the source. The calls were made as follows, unless noted: active = hit-call score of the fitted dose curve at least 0.9, where 1 is the maximum; inconclusive = response in the unintended direction; inactive = score below 0.9.

Take `COC(=O)NC(=S)Nc1ccccc1NC(=S)NC(=O)OC`: the molecule was classed as inactive in [1], in assay [2], in assay [3], in assay [4] and in assay [5].

As to `CS(=O)(=O)c1cc(C(F)(F)F)ccc1C(=O)c1cnoc1C1CC1`, the molecule was classed as inactive in assay [1], in [6], in assay [7], in assay [2], in assay [3] and in assay [4]. Moreover, the call in [8], in assay [5] and in assay [9] was inactive.

For `O=c1n(Cl)c(=O)n(Cl)c(=O)n1Cl`, the molecule was called inactive in assay [1], in [3], in assay [4] and in assay [5].

Turning to `CN=C=S`, the molecule was called inactive in [1], in [2], in assay [3], in assay [4] and in [5].

On to `COc1cc(OC)nc(NC(=O)NS(=O)(=O)c2ncccc2OCC(F)(F)F)n1`, for which the call in assay [1], in [2], in assay [3], in assay [4] and in assay [5] was inactive.

With `CCNC(=O)NC(=O)C(C#N)=NOC`, the result in [6], in assay [7], in [8] and in assay [9] was inactive.

For `CCOP(=S)(OCC)Oc1nc(Cl)n(C(C)C)n1`, the result in assay [1], in [2], in assay [3], in assay [4] and in assay [5] was inactive.

Consider `Cc1cc(C)nc(Nc2ccccc2)n1`, for which the AC50 in assay [1] is 93.3 µM (active). The result in assay [3] and in assay [5] was inactive.

For the molecule `CCSC(=O)N1CCCCCC1`, the molecule was classed as inactive in assay [1], in assay [6], in assay [7], in assay [2], in [3] and in assay [4]. The result in assay [5] was inactive. For the same molecule, the values for the AC50 in assay [8] and in assay [9] were 3.42 µM (active) and 1.93 µM (active), respectively.

In the case of `CCOc1nc(C(Cl)(Cl)Cl)ns1`, the molecule was classed as inactive in assay [1], in [3] and in assay [5].

Consider `O=C1C2CC=CCC2C(=O)N1SC(Cl)(Cl)Cl` (centres undefined), for which the molecule was called inactive in assay [6] and in assay [8]. For the same molecule, the AC50 in assay [7] was 16.7 µM (active) and 15.7 µM (active); in assay [8] it was 9.85 µM (active); in assay [9] it was 9.85 µM (active) and 1.97 µM (active).

On to `CC(C)Oc1cccc(NC(=O)c2ccccc2C(F)(F)F)c1`, for which the result in [2], in [4] and in [5] was inactive.

Regarding `Nc1cnn(-c2ccccc2)c(=O)c1Cl`, the molecule was called inactive in assay [1], in assay [3] and in assay [5].

With `CCN(CC)c1nc(C)cc(OP(=S)(OC)OC)n1`, the call in [6] was inactive. In addition, the AC50 is 30.9 µM (active) in [7], 33 µM (active) in assay [8] and 30.5 µM (active) in [9].

Consider `N#Cc1c(Cl)cccc1Cl`, for which the outcome in [1], in [2], in [3], in assay [4] and in assay [5] was inactive.

Take `COP(=S)(OC)Oc1ccc([N+](=O)[O-])c(C)c1`: the outcome in assay [1], in assay [6], in assay [7], in [2], in assay [3] and in [4] was inactive. Further, the molecule was called inactive in assay [8], in assay [5] and in [9].

On to `COc1ccc(-c2ccccc2)cc1NNC(=O)OC(C)C`, for which the half-maximal activity concentration (AC50) in [2] was 79.5 µM (active); in [4], 77.9 µM (active). Also, the call in [3] and in [5] was inactive.

`Nc1c(Cl)c(Cl)nc(C(=O)O)c1Cl`: the AC50 in assay [1] was 41.7 µM (active); in assay [3], 14.3 µM (active); in assay [5] it was 5.4 µM (active). The result in assay [2] and in assay [4] was inactive.

With `CCC(C)n1c(=O)[nH]c(C)c(Br)c1=O` (centres undefined), the result in [1], in [2], in assay [3] and in assay [5] was inactive.

On to `CNC(=O)N(C)c1nnc(C(C)(C)C)s1`, for which the outcome in assay [1], in [3] and in [5] was inactive.

As for `COCc1cnc(C2=NC(C)(C(C)C)C(=O)N2)c(C(=O)O)c1` (centres undefined), the molecule was classed as inactive in assay [1], in assay [2], in assay [3], in assay [4] and in assay [5].

With `CC(C)Nc1nc(Cl)nc(NC(C)C)n1`, the molecule was classed as inactive in [1], in assay [3] and in [5].

`COP(=O)(OC)O/C(C)=C/C(=O)N(C)C`: the call in [6], in [7] and in assay [8] was inactive.

As for `COCC(C)N(C(=O)CCl)c1c(C)csc1C` (centres undefined), the molecule was called inactive in assay [1], in [2], in assay [3], in [4] and in [5].

On to `CCCCC(C#N)(Cn1cncn1)c1ccc(Cl)cc1` (centres undefined), for which the molecule was classed as inactive in assay [2] and in assay [5].

`CC(C)(C)C(=O)C(Oc1ccc(Cl)cc1)n1cncn1` (centres undefined): the outcome in [6] was inactive. In addition, the figures for the AC50 in assay [7], in assay [8] and in assay [9] were 41.3 µM (active), 38.7 µM (active) and 39.6 µM (active), respectively.

Turning to `CCCCOCN(C(=O)CCl)c1c(CC)cccc1CC`, the outcome in [2] and in assay [5] was inactive.

As for `COC(=O)NS(=O)(=O)c1ccc(N)cc1`, the molecule was called inactive in assay [1], in assay [3] and in assay [5].

For `CS(=O)(=O)c1ccc(C(=O)C2C(=O)CCCC2=O)c([N+](=O)[O-])c1`, the result in assay [6], in assay [7], in assay [8] and in assay [9] was inactive.

As for `CC1(C)CON(Cc2ccccc2Cl)C1=O`, the molecule was classed as inactive in assay [1]. Moreover, the AC50 in assay [3] is 73.1 µM (active); in [5], 37.7 µM (active).

On to `Clc1cccc(C(Cl)(Cl)Cl)n1`, for which the result in assay [1], in assay [3] and in assay [5] was inactive.

Usually AC50 stands for the midpoint of the concentration-response curve, whichever way the signal moves.

The values above are taken from PubChem BioAssay (EPA / NIEHS).
